High-throughput results as filed in PubChem.
DT40 TDP1 CPT = growth inhibition of DT40 Tdp1-/-;hTDP1 cells with camptothecin (screen for TDP1 inhibitors) | Potency, µM (top dose mostly 46.2 µM), for the others: top-dose activity change, negative = growth inhibition, hits mostly inhibitors | AID 686979 | 420,000 tested, 12% active | chicken DT40 Tdp1-/-;hTDP1 cells + 20 nM CPT, ATP luminescence, 48 h; also: potency is read from the fitted curve at half-maximal effect; nearly all actives have a fitted effect of over 55% in size
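Chicken DT40 Tdp1-/- cells stably complemented with human TDP1 were seeded at 400 cells/well in medium containing 20 nM camptothecin, exposed to pin-transferred compounds, and grown at 37 °C for at least 48 hr. Viability was read as ATP luminescence.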
HT1080NT lethal = kills 2HG-producing HT-1080-NT fibrosarcoma cells | HT-1080-NT fibrosarcoma viability, CellTiter-Glo ATP luminescence, 48 h | Potency, µM (titrated, usually from 46.1 µM), for inactives: top-dose activity, negative = less viability, usual class: cytotoxic | 360,000 tested, 1.6% active | AID 686970;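 also: NT is the 2HG producing partner of a matched IDH1 knockdown line; potency is read from the fitted curve at half-maximal effect; 0% = DMSO-treated cells and -100% = media-only wells without cells; nearly all actives have a fitted effect of over 55% in size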
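Luminescent CellTiter-Glo readout after 48 hours of compound exposure at 37 degrees C defined viability of HT-1080-NT cells. Activity was normalized to DMSO wells and cell-free media wells; concentration-response curves were fitted and assigned curve classes.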
TDP1 cell noCPT = qHTS for Inhibitors of human tyrosyl-DNA phosphodiesterase 1 (TDP1): qHTS in cells in absence of CPT. DT40 Tdp1-/- hTDP1 cells, no CPT, ATP luminescence, 48 h. Potency, µM (highest dose often 46.2 µM), for inactives: top-dose activity change, negative = growth inhibition, hits mostly inhibitors. 420,000 tested, 15% active; also: potency is read from the fitted curve at half-maximal effect; nearly all actives have a fitted effect of over 55% in size
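Cells were dispensed at 400 per well, compounds added by pin tool, plates incubated ≥48 hr at 37 °C, then CellTiter-Glo added for 30 min at room temperature before luminescence reading. Line: DT40 Tdp1-/- complemented with hTDP1; camptothecin omitted.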
IL1B secr inh = inhibitors of inflammasome signaling (IL-1 beta secretion) | THP-1 LPS/ATP IL-1B secretion, AlphaLISA, 16 h; hits give low values | activity change, % at 57.5 µM | 360,000 tested, 4.7% active | AID 743279; in the data active = activity change below about -50%; inconclusive = mostly about -30% to -49%
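Secreted IL-1B measured by AlphaLISA bead assay after 16 h compound exposure of THP-1 cells; compounds (final up to 57.5 uM) added 1 h before LPS (250 ng/mL) and ATP (1.25 mM) stimulation; lower signal means less secretion.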
HT1080 IDH1KD tx = kills HT-1080 cells with IDH1 knockdown. HT-1080 IDH1 knockdown viability, ATP luminescence, 48 h. Potency, µM (titrated, usually from 46.1 µM), inactives show at the top dose activity, negative = toxicity, most hits filed as cytotoxic. 360,000 tested, 2% active;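 also: potency is read from the fitted curve at half-maximal effect; 0% = DMSO wells and -100% = cell-free medium wells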
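Assay cells: HT-1080 with IDH1 knockdown, 750 per well, RPMI/5% FBS. Exposure: 48 h at 37 °C following 2 h pre-incubation. Read: CellTiter-Glo luminescence; fitted concentration-response, curve class assigned.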
ELG1 repair inh = inhibitors of ELG1-dependent DNA repair in HEK293T cells. Potency, µM (titrated, usually from 46.1 µM), for inactives: top-dose activity change, negative = inhibition, usual class: inhibitors. 330,000 tested, 2.3% active. AID 504467. HEK293T ELG1-luciferase reporter, luminescence, 16 h; DNA damage induced by 5-fluorouridine; also: potency is read from the fitted curve at half-maximal effect; nearly all actives have a fitted effect of over 55% in size
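5-Fluorouridine DNA damage + compound/DMSO, 2,000 cells/well, 16 h, 37 °C/5% CO2. ONE-Glo, 30 min RT, luminescence. Readout = decrease in reporter signal.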
Starred values were filed as active, the others as inactive; [ ] = dose if it differs, or a comment. A selection: hits, their analogues and other compounds. The true share with any hit is near 19%. Unless noted, calls follow the shape of the dose curve; as a rule, active = well fitted curve in the direction sought with a large enough effect; inconclusive = small, poorly fitted or top-dose-only effect, or another doubt; inactive = no such curve, though single readings can be large; an effect the other way counts as inactive or inconclusive. Unless noted, % is scaled to controls: 0 for no effect and ±100 for the full control effect.

COc1ccc(N)c2c1C(=O)c1ccccc1C2=O was read as DT40 TDP1 CPT inconclusive, HT1080NT lethal -9%, TDP1 cell noCPT inconclusive, IL1B secr inh -85*, HT1080 IDH1KD tx -24% and ELG1 repair inh inconclusive.
For O=C(NC(=S)Nc1ccc(Oc2ccc(Cl)cc2)cc1)c1ccccc1 the results were DT40 TDP1 CPT inconclusive, HT1080NT lethal -10%, TDP1 cell noCPT 21µM*, IL1B secr inh 12, HT1080 IDH1KD tx inconclusive and ELG1 repair inh -1%.
For Cc1ccc2nc(-c3ccccc3)cc(C(=O)NCC(c3ccco3)N(C)C)c2c1 (stereo unspecified) the results were DT40 TDP1 CPT inconclusive, HT1080NT lethal 4%, TDP1 cell noCPT inconclusive, IL1B secr inh -10, HT1080 IDH1KD tx -4% and ELG1 repair inh 14%.
For CC(=O)N(Cc1ccc2c(c1)OCO2)Cc1cc2ccc(C)cc2nc1-c1cccc(C)c1 the results were DT40 TDP1 CPT inconclusive and TDP1 cell noCPT 0.46µM*.
Screening CN(CC1(C)CCCO1)S(=O)(=O)c1ccc(Cl)c(S(N)(=O)=O)c1 (stereo unspecified) returned DT40 TDP1 CPT inconclusive and TDP1 cell noCPT -2%.
`Cc1c(C)c2cc(Cl)c(OCC(=O)NCCCn3ccnc3)cc2oc1=O` gave DT40 TDP1 CPT 5%, HT1080NT lethal 1%, TDP1 cell noCPT 3%, IL1B secr inh inconclusive, HT1080 IDH1KD tx 5% and ELG1 repair inh 13%.
`O=C(CCNS(=O)(=O)c1ccccc1F)N1CCN(Cc2ccccc2)CC1` gave DT40 TDP1 CPT 1%, HT1080NT lethal 6%, TDP1 cell noCPT -2%, IL1B secr inh 0, HT1080 IDH1KD tx 9% and ELG1 repair inh 13%.
CC(Oc1ccccc1)C(=O)Nc1nc(-c2ccccn2)cs1 (stereo unspecified) was read as DT40 TDP1 CPT 3.7µM*, HT1080NT lethal -29%, TDP1 cell noCPT 3.3µM*, IL1B secr inh -103*, HT1080 IDH1KD tx inconclusive and ELG1 repair inh inconclusive.
CCc1nc(SCC(=O)Nc2cc(C)on2)c2c(C)c(C)sc2n1 was read as DT40 TDP1 CPT -29%, HT1080NT lethal -9%, TDP1 cell noCPT -7%, IL1B secr inh 0, HT1080 IDH1KD tx 3% and ELG1 repair inh 7%.
`COc1ccccc1NC(=O)C(=O)N/N=C/c1ccc([N+](=O)[O-])s1` gave DT40 TDP1 CPT 12µM*, HT1080NT lethal 14%, TDP1 cell noCPT inconclusive, IL1B secr inh -11, HT1080 IDH1KD tx 0% and ELG1 repair inh -16%.
For O=S(=O)(c1cnc(Cl)c(Br)c1)N1CCCCCC1 the results were DT40 TDP1 CPT -2%, HT1080NT lethal 10%, TDP1 cell noCPT -29%, IL1B secr inh -104*, HT1080 IDH1KD tx -2% and ELG1 repair inh -21%.
Screening CCC(CC)C(=O)Nc1cc(-c2cccc(C)c2)nn1-c1ccccc1 returned DT40 TDP1 CPT 23µM* and TDP1 cell noCPT 16µM*.
COC(=O)c1cccc(-c2ccc(C(c3c(C)[nH][nH]c3=O)c3c(C)[nH][nH]c3=O)o2)c1 was read as DT40 TDP1 CPT 7.3µM*, HT1080NT lethal inconclusive, TDP1 cell noCPT 23µM*, IL1B secr inh -19, HT1080 IDH1KD tx inconclusive and ELG1 repair inh inconclusive.
`Cc1oc(-c2ccc(Cl)cc2)nc1Cn1c(=O)cc(C)c2c(C)nn(-c3cccc(F)c3)c21` gave DT40 TDP1 CPT -2% and TDP1 cell noCPT -11%.
Screening O=C(NC1CCCCC1)C(c1ccccc1)N(Cc1ccco1)C(=O)Cn1cnc2ccccc21 (stereo unspecified) returned DT40 TDP1 CPT 23µM*, HT1080NT lethal -14%, TDP1 cell noCPT 23µM*, IL1B secr inh -11, HT1080 IDH1KD tx -10% and ELG1 repair inh -11%.
COc1ccc(CCCc2nnc(SCC(=O)Nc3ccc(F)cc3)o2)cc1C was read as DT40 TDP1 CPT -13% and TDP1 cell noCPT -17%.
`O=C1CNC(=S)N1CCCc1ccccc1` gave DT40 TDP1 CPT -12%, HT1080NT lethal 7%, TDP1 cell noCPT 19%, IL1B secr inh inconclusive, HT1080 IDH1KD tx 10% and ELG1 repair inh 14%.
`Oc1ccc(NCc2ccccc2OCc2ccc(Cl)cc2)cc1` gave DT40 TDP1 CPT 29µM* and TDP1 cell noCPT 21µM*.
COc1cccc(NC(=O)CN(C)C(=O)c2cc(-c3cccc(Br)c3)nc3ccccc23)c1 was read as DT40 TDP1 CPT inconclusive, HT1080NT lethal inconclusive, TDP1 cell noCPT 16µM*, IL1B secr inh -55*, HT1080 IDH1KD tx -26% and ELG1 repair inh inconclusive.
CN[C@H]1C[C@H]2c3[nH]c4ccc(-c5cccc(C)c5)cc4c3CCN2C[C@H]1[C@H](C)O was read as DT40 TDP1 CPT 7.3µM*, HT1080NT lethal 16µM*, TDP1 cell noCPT 12µM*, IL1B secr inh inconclusive and HT1080 IDH1KD tx inconclusive.
`C[C@@H](c1ccccc1)N1C[C@@H](COCc2ccccc2)Oc2cc(N3CC[C@@H](N(C)C)C3)ccc2S1(=O)=O` gave DT40 TDP1 CPT inconclusive, HT1080NT lethal 18µM*, TDP1 cell noCPT 15µM*, IL1B secr inh -12 and HT1080 IDH1KD tx 23µM*.
`OC(CCCC(O)c1ccccc1)c1ccccc1` (stereo unspecified) gave DT40 TDP1 CPT 0%, HT1080NT lethal 12%, TDP1 cell noCPT -10%, IL1B secr inh -12 and HT1080 IDH1KD tx 17%.
CCCOC(=O)c1ccc(NC(=O)Cc2csc(C)n2)cc1 was read as DT40 TDP1 CPT -37% and TDP1 cell noCPT inconclusive.
For CCCCNC(=S)N1CCN(c2nc3ccccc3s2)CC1 the results were DT40 TDP1 CPT inconclusive, HT1080NT lethal -23%, TDP1 cell noCPT inconclusive, IL1B secr inh inconclusive, HT1080 IDH1KD tx -1% and ELG1 repair inh -10%.
Screening CCN(CC)C(=O)c1c(C)nc2ccccn12 returned DT40 TDP1 CPT 2%, HT1080NT lethal 3%, TDP1 cell noCPT 4%, IL1B secr inh 26, HT1080 IDH1KD tx 14% and ELG1 repair inh 8%.
Screening COc1ccc(/C=N/Nc2nc(-c3cccnc3)nc3ccccc23)c(OC)c1 returned DT40 TDP1 CPT inconclusive, HT1080NT lethal -27%, TDP1 cell noCPT inconclusive, IL1B secr inh 12, HT1080 IDH1KD tx -8% and ELG1 repair inh inconclusive.
